{"source": "PubChem BioAssay AID463173", "about": "(ICCB-Longwood Screening Facility, Harvard Medical School, 2010)", "note": "The whole screen tested about 52,000 compounds, of which about 1,700 (3.3%) were called active. This is one part of a sample in which actives are shown more often than they occur. A number with no mark means an inactive call. No stated cut-off is given here; in the data, active means survival mostly below about 52% (no sharp cut-off); inactive means mostly above about 56%."}
{"test_system": "Wild type", "assay": "S. aureus survival, RN4220 and DeltatarO strains – OD600, teichoic acid synthesis inhibitors, primary screen (AID 463173)", "conditions": "S. aureus RN4220 wild type/DeltatarO growth, OD600, 18 h, stronger effect = lower value, screened at 18.75 µg/mL (by protocol)"}
{"smiles": "Cc1cccc(CCNC(=O)Cn2ncc3c(=O)oc4ccccc4c32)c1", "survival": "76%"}
{"smiles": "CCCCOC(=O)c1ccc(NC(=O)c2cc(=O)c3ccccc3o2)cc1", "survival": "93%"}
{"smiles": "Brc1cccc(-c2nnn3c2nc(N2CCCCC2)c2ccccc23)c1", "survival": "76%"}
{"smiles": "Cc1ccc(C(c2sc3nc(-c4ccco4)nn3c2O)N2CCC3(CC2)OCCO3)cc1", "note": "(stereo unspecified)", "survival": "70%"}
{"smiles": "Cc1nn(Cc2ccccc2)c(C)c1CC(=O)O", "survival": "109%"}
{"smiles": "CCOC(=O)c1c(C)[nH]c(C)c1S(=O)(=O)N1CCC(C(=O)NCc2ccccc2)CC1", "survival": "55%"}
{"smiles": "Cc1[nH]c(=O)[nH]c(=O)c1/C=N\\NC(=O)c1cc2ccccc2o1", "survival": "111%"}
{"smiles": "Cc1ccc(Sc2c(C)nn(-c3ccccc3)c2OC(=O)C(C)(C)C)cc1", "survival": "-6% (active)"}
{"smiles": "CCCCNC(=O)c1cnc2c(-c3ccc(OCC)c(OCC)c3)c(C)nn2c1-c1ccccc1", "survival": "80%"}
{"smiles": "COc1ccc(-c2nn(C)c3sc(C(=O)NCCN(C)C)cc23)cc1OC", "survival": "82%"}
{"smiles": "CCOC(=O)c1ccc(NC(=O)CSc2nc(C)c(Cc3ccccc3)c(=O)[nH]2)cc1", "survival": "80%"}
{"smiles": "CC1=C(C(=O)Nc2cccc(C)c2C)C2(CCCCC2)OC1=O", "survival": "74%"}
{"smiles": "CCC1CCCCN1C(=O)CSc1nc(-c2ccc(OC)cc2)cc(C(F)(F)F)n1", "note": "(stereo unspecified)", "survival": "-6% (active)"}
{"smiles": "CC(C)(C)OC(=O)N1CCC(c2c(C(=O)Nc3ccc4c(c3)OCCO4)cnn2-c2ccc(F)cc2)CC1", "survival": "69%"}
{"smiles": "Cc1cc2ncn(CCC(=O)Nc3ccccc3F)c2cc1C", "survival": "105%"}
{"smiles": "COc1ccc(C(=O)c2c(N)c(C(=O)Nc3cccc(OC)c3)c3ccccn23)cc1", "survival": "95%"}
{"smiles": "Cc1cccn2c(=O)cc(COc3ccc(NC(=O)COc4ccc(F)cc4)cc3)nc12", "survival": "69%"}
{"smiles": "Cc1oc(-c2ccccc2F)nc1CSCC(=O)N1CCN(c2ccccc2)CC1", "survival": "62%"}
{"smiles": "Cc1ccc(O)c(CNc2cccc3cccnc23)c1", "survival": "107%"}
{"smiles": "CCOc1ccc(C2C(=O)N(C3CCCCCC3)CC(=O)N2Cc2ccccc2)cc1OC", "note": "(stereo unspecified)", "survival": "75%"}
{"smiles": "O=C(Nc1ccc(F)c(F)c1)c1cc(S(=O)(=O)NC2CCCCCC2)ccc1F", "survival": "53%"}
{"smiles": "CCOc1ccc(NC(=O)NCCc2c(C)nn(C)c2C)cc1", "survival": "60%"}
{"smiles": "Cc1ccc(Cn2c(C(C)NC(=O)c3ccccc3)nc3ccccc32)cc1", "note": "(stereo unspecified)", "survival": "91%"}
{"smiles": "CCN(CC)c1ccc(NC(=O)CN2C(=O)c3cccnc3Sc3ccccc32)c(C)c1", "survival": "-4% (active)"}
{"smiles": "CCCCN1C(=O)C(O)(CC(=O)c2ccc(C)cc2C)c2cc(Br)ccc21", "note": "(stereo unspecified)", "survival": "1% (active)"}
{"smiles": "COc1ccc(-c2nnn(CC(=O)N(CC3CCCO3)C(C(=O)NC3CCCCC3)c3cccs3)n2)cc1", "note": "(stereo unspecified)", "survival": "103%"}
{"smiles": "CCCC(O)c1nc2ccccc2n1CCCOc1ccc(Cl)cc1", "note": "(stereo unspecified)", "survival": "97%"}
{"smiles": "CCN(CC)c1ccc(NC(=O)CN2C(=O)c3cccnc3Oc3ccccc32)c(C)c1", "survival": "135%"}
{"smiles": "COc1ccccc1Cc1nc2ccccc2nc1SCC(=O)Nc1ccc2c(c1)OCO2", "survival": "45%"}
{"smiles": "COC(=O)c1ccc(NS(=O)(=O)c2c(C)nc3sccn3c2=O)cc1", "survival": "85%"}
{"smiles": "Cc1oc(-c2ccccc2)nc1Cn1c(=O)cc(-c2ccccc2)c2c(C)nn(C)c21", "survival": "76%"}
{"smiles": "CCc1ccc(CN(Cc2ccco2)C(=O)COc2ccccc2Cl)cc1", "survival": "85%"}
{"smiles": "CCC(=O)N1c2ccc(S(=O)(=O)CCC(=O)Nc3ccc(Br)c(C)c3)cc2CC1C", "note": "(stereo unspecified)", "survival": "87%"}
{"smiles": "Cc1ccsc1CN(Cc1ccco1)C(=O)c1ccc(Cl)cc1", "survival": "65%"}
{"smiles": "Cc1ccc(CCNC(=O)c2c(C)nn(-c3ccc(F)cc3)c2-n2cccc2)cc1", "survival": "60%"}
{"smiles": "O=c1c(=O)n(-c2ccccc2)ccn1Cc1cccc(C(F)(F)F)c1", "survival": "108%"}
{"smiles": "CC(=O)Nc1ccc(NC(=O)c2cc3c(=O)n(Cc4cccnc4)ccc3nc2C)cc1", "survival": "65%"}
{"smiles": "CC1=C(C(=O)Nc2ccccc2)C(c2ccc(C)o2)NC(=S)N1", "note": "(stereo unspecified)", "survival": "109%"}
{"smiles": "CCOc1ccc(OCC)c(NS(=O)(=O)c2c(C(=O)N3CCC(C)CC3)c(C)n(C)c2C)c1", "survival": "0% (active)"}
{"smiles": "CC(=O)c1cccc(NC(=O)Cn2c(SCC(=O)Nc3ccc(F)cc3)nc3ccccc32)c1", "survival": "-3% (active)"}
{"smiles": "O=C(NCc1ccc2c(c1)OCO2)C1CCN(c2ccc(S(=O)(=O)N3CCCC3)cc2)CC1", "survival": "101%"}
{"smiles": "Cc1cccc(N2CCN(Cc3nnc(-c4ccccc4C)o3)CC2C)c1", "note": "(stereo unspecified)", "survival": "21%"}
{"smiles": "CC(=O)Nc1ccccc1-c1nc2cc(C#N)c(C#N)cc2[nH]c1=O", "survival": "108%"}
{"smiles": "Cc1oc(-c2ccc(Cl)cc2)nc1CN1CCCC(C(=O)NCc2ccc(Cl)cc2)C1", "note": "(stereo unspecified)", "survival": "85%"}
{"smiles": "Cc1ccccc1OCCn1cc(C(=O)C2CCCCC2)c2ccccc21", "survival": "124%"}
{"smiles": "N#CC1=C(N)SC(N)=C(C#N)C1c1cc2c(cc1Cl)OCO2", "survival": "112%"}
{"smiles": "CCc1ccccc1NS(=O)(=O)c1ccc2[nH]cc(C(=O)N3CCCCC3)c(=O)c2c1", "survival": "127%"}
{"smiles": "Cc1cccc(N2CCN(c3cc(C)nc4c(-c5ccc(Cl)cc5)c(C)nn34)CC2C)c1", "note": "(stereo unspecified)", "survival": "74%"}
{"smiles": "Cc1cccc(NC(c2ccccc2C)c2ccc3ccc(C)nc3c2O)n1", "note": "(stereo unspecified)", "survival": "-3% (active)"}
{"smiles": "C#CCn1c(COc2ccccc2C)nc2ccccc21", "survival": "115%"}
{"smiles": "Cc1cc(C)c(NC(=O)Cn2c(=O)n(CCCCC(=O)NCc3ccccc3Cl)c(=O)c3ccccc32)c(C)c1", "survival": "106%"}
{"smiles": "CC1CCN(C(=O)c2c(NC(=O)c3ccccc3Cl)sc3c2CCC(C(C)(C)C)C3)CC1", "note": "(stereo unspecified)", "survival": "2% (active)"}
{"smiles": "CCC(c1nnnn1C1CCCC1)N1CCN(Cc2ccccc2)CC1", "note": "(stereo unspecified)", "survival": "104%"}
{"smiles": "COc1ccc(NC(=O)C(C)N2Cc3ccccc3C2=O)cc1OC", "note": "(stereo unspecified)", "survival": "75%"}
{"smiles": "CC1Cc2cc(S(=O)(=O)N(C)c3ccc(Br)cc3)ccc2N1C(=O)C1CC1", "note": "(stereo unspecified)", "survival": "106%"}
{"smiles": "Cc1cc(F)ccc1NC(=O)Cn1cc(S(=O)(=O)NC(C)C)c(S(=O)(=O)NC(C)C)c1", "survival": "73%"}
{"smiles": "Cc1cccc(CNC(=O)Cn2ccc3cc(S(=O)(=O)N4CCCC4)ccc32)c1", "survival": "69%"}
{"smiles": "O=C(C1CCN(S(=O)(=O)c2ccccc2)CC1)N1CCCCC1", "survival": "96%"}
{"smiles": "O=C1NC(=Nc2ccccc2)S/C1=C\\c1ccc(C(=O)O)cc1", "survival": "113%"}
{"smiles": "CCCN(C(=O)CCc1nc(-c2ccccc2F)no1)c1ccc(CC)cc1", "survival": "-2% (active)"}
{"smiles": "COC(=O)c1sc(-c2ccccc2)cc1NC(=O)Nc1ccc(F)cc1", "survival": "13% (active)"}
{"smiles": "COc1ccc(Br)cc1CNC(=O)c1nn(-c2ccc(C)cc2)c(=O)c2c1c1ccccc1n2C", "survival": "126%"}
{"smiles": "Cc1ccc(CNC(=O)c2cnn3c(C)c(Cc4c(F)cccc4Cl)c(C)nc23)cc1", "survival": "65%"}
{"smiles": "Cc1cccc(N2CCN(C(=O)c3cnc4c(C)cccn4c3=O)CC2C)c1", "note": "(stereo unspecified)", "survival": "0% (active)"}
{"smiles": "COc1ccc(CNC(=O)Cn2ncc3c([nH]c4ccccc43)c2=O)cc1", "survival": "63%"}
{"smiles": "CCN(CC)S(=O)(=O)c1ccc(C(=O)N2CC(=O)Nc3ccc(F)cc3C2c2ccccc2)cc1", "note": "(stereo unspecified)", "survival": "81%"}
{"smiles": "O=C(Cc1ccc(Cl)cc1)NC1CC(=O)N(c2ccc3c(c2)OCCO3)C1", "note": "(stereo unspecified)", "survival": "58%"}
{"smiles": "CCOc1ccc(-c2c(C)nn3c(C)c(C(=O)NCc4ccc(Cl)cc4)cnc23)cc1OCC", "survival": "123%"}
{"smiles": "COc1cccc(CNC(=O)c2ccc3nc(-c4ccccc4)c(-c4ccccc4)nc3c2)c1OC", "survival": "71%"}
{"smiles": "Cc1cccc(NC(=O)c2cc3c(=O)n(Cc4cccnc4)ccc3nc2C)c1", "survival": "-3% (active)"}
{"smiles": "CCc1cccc(NC(=O)Cn2c(=O)ccc3cc(S(=O)(=O)N4CCC(C)CC4)ccc32)c1", "survival": "129%"}
{"smiles": "CC(C)C(=O)Nc1cccc(-c2nc3ccccc3o2)c1", "survival": "103%"}
{"smiles": "Cc1oc2ncnc(N3CCCCC3)c2c1C(=O)N1CCN(c2cccc(C(F)(F)F)c2)CC1", "survival": "87%"}
{"smiles": "Cc1ccc(CNC(=O)CN2CCN(Cc3ccc(F)cc3Cl)C2=O)cc1", "survival": "81%"}
{"smiles": "CCOC(=O)c1ccc(Nc2nc3nonc3nc2Nc2cccc(C)c2C)cc1", "survival": "0% (active)"}
{"smiles": "CCN(CC)S(=O)(=O)c1cc(-c2onc(C)c2C)ccc1OC", "survival": "87%"}
{"smiles": "COc1ccc(CC(=O)NCc2ccc3c(c2)CCN3C(C)=O)cc1OC", "survival": "78%"}
{"smiles": "Cc1cc(C)cc(NS(=O)(=O)c2ccc3[nH]cc(C(=O)NC4CCCCC4)c(=O)c3c2)c1", "survival": "27%"}
{"smiles": "COC(=O)c1c(NC(=O)CCCOc2cccc(C)c2)sc2c1CCC2", "survival": "12% (active)"}
{"smiles": "CC(C)NC(=O)CCC(=O)N1Cc2ccccc2Oc2ncccc21", "survival": "-2% (active)"}
{"smiles": "Cc1ccc(CNC(=O)C2COc3ccccc3C2)cc1", "note": "(stereo unspecified)", "survival": "121%"}
{"smiles": "O=C(Nc1c(C(=O)N2CCN(c3ccccc3F)CC2)oc2ccccc12)c1ccco1", "survival": "69%"}
{"smiles": "CC(C)(C)c1ccccc1NC(=O)CSc1nc(-c2cccs2)cc(C(F)(F)F)n1", "survival": "10% (active)"}
{"smiles": "CCOc1ccc(CNC(=O)c2cc3c(s2)-c2ccccc2OC3)cc1", "survival": "91%"}
{"smiles": "CCc1ccc(-c2nc(CN3CCCC(C(=O)N4CCN(c5cc(Cl)ccc5C)CC4)C3)c(C)o2)cc1", "note": "(stereo unspecified)", "survival": "84%"}
{"smiles": "CCOC(=O)c1c(NC(=O)COc2ccc(F)cc2)sc2c1CCC(C)C2", "note": "(stereo unspecified)", "survival": "69%"}
